Consider 4 compounds from PubChem BioAssay (NCATS).

Assay [1] is described as follows: qHTS assay to identify small molecules that stimulate interleukin-8 (IL-8) secretion (AID 651758; active = well fitted activation curve with a large enough effect in the signal ratio; the % refers to the signal ratio; note: 0% is about no effect). Put shortly: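 Compounds are added to THP-1 cells (2000 per well) and left 16 hrs at 37 C. A labeled anti-IL-8 antibody pair is then added, and IL-8 secretion is measured by time-resolved FRET after 1-3 hrs at room temperature.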
For orientation: qHTS replaces the single test concentration by a dilution series.

Assay [2] concerns the target Arylsulfatase A (Homo sapiens) (UniProt P15289). The experiment in a line: qHTS screen for enhancers of Arylsulfatase A (ASA1): LOPAC Validation Assay (AID 720538). The following applies: outcome: dose series up to 57.5 µM. Put shortly: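 Read-out: fluorescence at Ex=525/Em=598 nm after 1N NaOH final stop. Patient fibroblasts carrying ASA-I179S had 48h compound exposure, then 14h room-temperature pNCS hydrolysis (0.5mM final) in lysis buffer. Signal increase = enhanced activity.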

Records with an inconclusive call do not appear. The source made the active and inactive calls. Unless noted, calls come from the whole dose curve; as a rule, active = well fitted activation curve with a large enough effect; inconclusive = small, poorly fitted or top-dose-only effect; inactive = no such curve, though single readings can be large or run the other way.

Arylsulfatase A (Homo sapiens), sequence (P15289 whole entry, looked up): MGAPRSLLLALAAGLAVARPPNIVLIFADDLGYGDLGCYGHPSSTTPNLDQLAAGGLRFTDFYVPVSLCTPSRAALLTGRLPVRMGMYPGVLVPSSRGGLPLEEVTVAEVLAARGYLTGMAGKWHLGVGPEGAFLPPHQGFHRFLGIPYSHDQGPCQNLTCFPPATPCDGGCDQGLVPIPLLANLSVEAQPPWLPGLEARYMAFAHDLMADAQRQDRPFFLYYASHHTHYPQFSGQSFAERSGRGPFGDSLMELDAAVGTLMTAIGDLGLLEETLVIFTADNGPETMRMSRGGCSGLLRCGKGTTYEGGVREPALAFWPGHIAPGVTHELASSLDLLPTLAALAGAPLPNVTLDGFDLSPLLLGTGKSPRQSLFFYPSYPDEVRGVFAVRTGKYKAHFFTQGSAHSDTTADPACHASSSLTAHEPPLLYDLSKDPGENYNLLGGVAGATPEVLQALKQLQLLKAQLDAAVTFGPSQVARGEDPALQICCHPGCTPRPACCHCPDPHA

Turning to `C/C=C/c1ccc(O)c(OC)c1`, the call in assay [1] was inactive.
With `NC(=O)c1ccccc1O`, the result in assay [1] was inactive.
In the case of `NC(N)=NCc1cccc(I)c1`, in assay [2], the result was inactive.
Same read-out and setting: the entry for `CN=C(N)NCCC[C@H](N)C(=O)O` is “inactive; inhibitor; fitted 0.0054 uM”.
